Reference: PMC5515408, “Sequence-specific DNA binding by MYC/MAX to low-affinity non-E-box motifs”
The full ranking holds about 4,500 sequences; the median of “log2 normalized fluorescence” is about -0.34, and the highest 2% start at about 3.3. The entries come from a sample that favours the highest values as a whole.

Molecular target: MAX:MAX (p21) (human, UniProt P61244-2 1-151)
Assay: protein-binding microarray (anti-MAX antibody); PBM: 15 mM Tris-HCl pH 7.5, 100 mM KCl, 0.075% NP40, 7.5 mM beta-mercaptoethanol, 375 ng/ul BSA, 8 ng/ul poly(dA-dT):(dA-dT), 550 ng complex, 60 min, room tempe; high values mean tight binding
Conditions: protein: recombinant; tags: 6xHis; chain copies: 2; label: 3' end of printed strand (linker) attached to glass slide; dsDNA, one strand shown
Outline: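 Recombinant His-tagged human MYC:MAX or MAX:MAX dimers (550 ng, expressed in E. coli) were incubated for 60 min at room temperature in Tris-KCl buffer, pH 7.5, with NP40, BSA and poly(dA-dT) competitor. The custom Agilent glass array held ~5000 unique 12-nt sequences, each spotted in triplicate and made double-stranded by primer extension. Bound protein was detected with anti-MAX and secondary antibodies and scanned at 543 nm. Binding is reported as log2 normalized fluorescence.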

Chain of MAX:MAX (p21) (P61244 other isoform, or with tags, fused parts or gaps): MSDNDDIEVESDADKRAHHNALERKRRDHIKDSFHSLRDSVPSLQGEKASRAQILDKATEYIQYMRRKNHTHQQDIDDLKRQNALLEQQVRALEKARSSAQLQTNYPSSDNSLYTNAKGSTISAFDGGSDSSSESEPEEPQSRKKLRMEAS

Row | Sequence | binding signal
1 | CCGGCTGAATGACCGTATTAATAGCTAAGATTACTATATCGACG | 0.107 log2 normalized fluorescence
2 | CCGGCTGAGCAGGGGTATTAATAGCTAAGATTACTATATCGACG | 0.451 log2 normalized fluorescence
3 | CCGGCTAACACGCGGTATTAATAGCTAAGATTACTATATCGACG | 3.35 log2 normalized fluorescence
4 | CCGGCTGACGGCCCGTATTAATAGCTAAGATTACTATATCGACG | -0.704 log2 normalized fluorescence
5 | CCGGCTGACACGTGCAATTAATAGCTAAGATTACTATATCGACG | 3.47 log2 normalized fluorescence
6 | CCGGCTGACACGTGTTGTTAATAGCTAAGATTACTATATCGACG | 3.32 log2 normalized fluorescence
7 | CCGGCTGACGGTTCGTATTAATAGCTAAGATTACTATATCGACG | -0.498 log2 normalized fluorescence
8 | CCGGCGGACACGAGGTATTAATAGCTAAGATTACTATATCGACG | 3.32 log2 normalized fluorescence
9 | CCGGCTAACACGCGGTCTTAATAGCTAAGATTACTATATCGACG | 3.15 log2 normalized fluorescence
10 | CCGGCTGACACGTGATGTTAATAGCTAAGATTACTATATCGACG | 3.13 log2 normalized fluorescence
11 | CCGGCGTCCACGTGGTATTAATAGCTAAGATTACTATATCGACG | 3.64 log2 normalized fluorescence
12 | CCGGCTGAGGCGCAGTATTAATAGCTAAGATTACTATATCGACG | -0.509 log2 normalized fluorescence
13 | CCGGCCCCCACGTGGTATTAATAGCTAAGATTACTATATCGACG | 3.4 log2 normalized fluorescence
14 | CCGGCTGACACGTGACCTTAATAGCTAAGATTACTATATCGACG | 3.18 log2 normalized fluorescence
15 | CCGGCTTACACGTGGGATTAATAGCTAAGATTACTATATCGACG | 3.12 log2 normalized fluorescence
16 | CCGGCTAACACGTGGTTTTAATAGCTAAGATTACTATATCGACG | 3.27 log2 normalized fluorescence
17 | CCGGCACTCACGTGGTATTAATAGCTAAGATTACTATATCGACG | 3.13 log2 normalized fluorescence
18 | CCGGCCAACACGTTGTATTAATAGCTAAGATTACTATATCGACG | 3.07 log2 normalized fluorescence
19 | CCGGCTGACGTGTGGTTTTAATAGCTAAGATTACTATATCGACG | 1.65 log2 normalized fluorescence
20 | CCGGCTGACAACTTGTATTAATAGCTAAGATTACTATATCGACG | -0.311 log2 normalized fluorescence
21 | CCGGCCGACACGTCGTATTAATAGCTAAGATTACTATATCGACG | 2.07 log2 normalized fluorescence
22 | CCGGCCCGCACGTGGTATTAATAGCTAAGATTACTATATCGACG | 3.03 log2 normalized fluorescence
23 | CCGGCTGACCGCGTGTATTAATAGCTAAGATTACTATATCGACG | 3.4 log2 normalized fluorescence
24 | CCGGCCGACATGTGGTATTAATAGCTAAGATTACTATATCGACG | 3.18 log2 normalized fluorescence
25 | CCGGCGCCCACGTGGTATTAATAGCTAAGATTACTATATCGACG | 3.43 log2 normalized fluorescence
26 | CCGGCTGAGGAGAGGTATTAATAGCTAAGATTACTATATCGACG | -0.732 log2 normalized fluorescence
27 | CCGGCTGAGACTCCGTATTAATAGCTAAGATTACTATATCGACG | -0.692 log2 normalized fluorescence

Row | Sequence | binding signal
28 | CCGGCTTACACGTGGAATTAATAGCTAAGATTACTATATCGACG | 3.37 log2 normalized fluorescence
29 | CCGGCTTCCACGTGGTATTAATAGCTAAGATTACTATATCGACG | 3.13 log2 normalized fluorescence
30 | CCGGCTGAGATGGAGTATTAATAGCTAAGATTACTATATCGACG | -0.522 log2 normalized fluorescence
31 | CCGGCTGAGTTGAGGTATTAATAGCTAAGATTACTATATCGACG | -0.631 log2 normalized fluorescence
32 | CCGGCTGACACGTGATATTAATAGCTAAGATTACTATATCGACG | 3.05 log2 normalized fluorescence
33 | CCGGCTGACACGTTTAATTAATAGCTAAGATTACTATATCGACG | 2.59 log2 normalized fluorescence
34 | CCGGCTGACCCGTGGTATTAATAGCTAAGATTACTATATCGACG | 2.38 log2 normalized fluorescence
35 | CCGGCTCCGACGTGGTATTAATAGCTAAGATTACTATATCGACG | 2.2 log2 normalized fluorescence
36 | CCGGCTGAATGTGGGTATTAATAGCTAAGATTACTATATCGACG | 0.753 log2 normalized fluorescence
37 | CCGGCTGACAAATCGTATTAATAGCTAAGATTACTATATCGACG | -0.658 log2 normalized fluorescence
38 | CCGGCTGGCACGTGGGATTAATAGCTAAGATTACTATATCGACG | 3.64 log2 normalized fluorescence
39 | CCGGCAGACATGTGGTGTTAATAGCTAAGATTACTATATCGACG | 3.1 log2 normalized fluorescence
40 | CCGGCTTACACGTGGTTTTAATAGCTAAGATTACTATATCGACG | 3.22 log2 normalized fluorescence
41 | CCGGCTCACACGTGGTTTTAATAGCTAAGATTACTATATCGACG | 3.32 log2 normalized fluorescence
42 | CCGGCTAACGCGTGGTATTAATAGCTAAGATTACTATATCGACG | 3.26 log2 normalized fluorescence
43 | CCGGCTGATGTTGAGTATTAATAGCTAAGATTACTATATCGACG | -0.163 log2 normalized fluorescence
44 | CCGGCTAACACGTGCTTTTAATAGCTAAGATTACTATATCGACG | 3.33 log2 normalized fluorescence
45 | CCGGCTGCCACGTGGAATTAATAGCTAAGATTACTATATCGACG | 3.31 log2 normalized fluorescence
46 | CCGGCTGACTCGTGCTATTAATAGCTAAGATTACTATATCGACG | 3.13 log2 normalized fluorescence
47 | CCGGCTCTTACGTGGTATTAATAGCTAAGATTACTATATCGACG | 0.802 log2 normalized fluorescence
48 | CCGGCGCTCACGTGGTATTAATAGCTAAGATTACTATATCGACG | 3.34 log2 normalized fluorescence
49 | CCGGCGGGCACGTGGGATTAATAGCTAAGATTACTATATCGACG | 3.48 log2 normalized fluorescence
50 | CCGGCTGCCATGTGGGATTAATAGCTAAGATTACTATATCGACG | 3.34 log2 normalized fluorescence
51 | CCGGCTGACCCAACGTATTAATAGCTAAGATTACTATATCGACG | -0.297 log2 normalized fluorescence
52 | CCGGCTGCCACGTGGTATTAATAGCTAAGATTACTATATCGACG | 3.42 log2 normalized fluorescence
53 | CCGGCTCATACGTGGAATTAATAGCTAAGATTACTATATCGACG | 1.28 log2 normalized fluorescence
